Experiments:
Assay in all cases: DAPPL (digital affinity profiling via proximity ligation, sequencing); 10 mM Tris-HCl pH 7.5, 50 mM NaCl, 1 mM DTT, 4% glycerol, room temperature, 30 min; GST-TFs on glutathione beads, 16-mer random dsDNA library, 0.1% formaldehyde crosslink after washing; high values mean tight binding
[1] = target: T1, FLI1 (Homo sapiens, UniProt Q01543 1-452); details: protein: recombinant; tags: N-terminal GST; dsDNA, one strand shown
T1 sequence: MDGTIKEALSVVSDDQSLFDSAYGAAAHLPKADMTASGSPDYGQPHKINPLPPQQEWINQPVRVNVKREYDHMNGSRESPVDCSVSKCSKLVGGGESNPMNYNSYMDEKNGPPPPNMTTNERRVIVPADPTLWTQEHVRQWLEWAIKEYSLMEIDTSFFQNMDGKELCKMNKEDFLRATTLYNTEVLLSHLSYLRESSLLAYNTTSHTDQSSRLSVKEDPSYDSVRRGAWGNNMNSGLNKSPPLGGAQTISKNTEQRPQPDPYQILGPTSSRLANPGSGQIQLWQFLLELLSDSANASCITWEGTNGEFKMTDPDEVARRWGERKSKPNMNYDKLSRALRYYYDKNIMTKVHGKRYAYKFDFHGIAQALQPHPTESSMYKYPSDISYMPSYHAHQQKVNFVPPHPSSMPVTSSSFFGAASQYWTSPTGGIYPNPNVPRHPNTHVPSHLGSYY
Method in brief: (§1)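 In yeast, human transcription factors were expressed with a GST fusion, then pulled down on glutathione beads and given DNA barcodes. Pooled with a tag-only sample, they were exposed to 200 nmole of a 16-mer random double-stranded DNA library (Tris/NaCl/DTT/glycerol buffer, room temperature, 30 min), washed, crosslinked with 0.1% formaldehyde, proximity-ligated using BsaI/T4 ligase for 1 h at 37 °C, PCR-amplified and read on an Illumina NextSeq500. Each hexamer's frequency of reads for a factor, divided by the matching frequency for the tag-only sample, gives the binding signal.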

[2] = target: T2, ELK1 (Homo sapiens, UniProt P19419 1-428); details: protein: recombinant; tags: N-terminal GST; dsDNA, one strand shown
T2 sequence: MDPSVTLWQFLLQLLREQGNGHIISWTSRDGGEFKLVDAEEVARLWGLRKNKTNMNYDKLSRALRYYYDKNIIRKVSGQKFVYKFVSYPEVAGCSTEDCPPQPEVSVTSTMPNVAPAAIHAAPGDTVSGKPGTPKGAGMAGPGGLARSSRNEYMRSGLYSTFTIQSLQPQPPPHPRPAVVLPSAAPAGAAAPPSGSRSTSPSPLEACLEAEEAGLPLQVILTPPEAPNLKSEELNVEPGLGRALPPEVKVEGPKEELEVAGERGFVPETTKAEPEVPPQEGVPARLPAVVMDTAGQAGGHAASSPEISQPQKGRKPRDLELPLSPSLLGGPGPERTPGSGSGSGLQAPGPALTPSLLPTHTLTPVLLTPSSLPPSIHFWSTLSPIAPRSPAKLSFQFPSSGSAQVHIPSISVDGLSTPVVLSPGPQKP
Method in brief: as §1

[3] = target: T3, GABPA (Homo sapiens, UniProt Q06546 1-454); details: protein: recombinant; tags: N-terminal GST; dsDNA, one strand shown
T3 sequence: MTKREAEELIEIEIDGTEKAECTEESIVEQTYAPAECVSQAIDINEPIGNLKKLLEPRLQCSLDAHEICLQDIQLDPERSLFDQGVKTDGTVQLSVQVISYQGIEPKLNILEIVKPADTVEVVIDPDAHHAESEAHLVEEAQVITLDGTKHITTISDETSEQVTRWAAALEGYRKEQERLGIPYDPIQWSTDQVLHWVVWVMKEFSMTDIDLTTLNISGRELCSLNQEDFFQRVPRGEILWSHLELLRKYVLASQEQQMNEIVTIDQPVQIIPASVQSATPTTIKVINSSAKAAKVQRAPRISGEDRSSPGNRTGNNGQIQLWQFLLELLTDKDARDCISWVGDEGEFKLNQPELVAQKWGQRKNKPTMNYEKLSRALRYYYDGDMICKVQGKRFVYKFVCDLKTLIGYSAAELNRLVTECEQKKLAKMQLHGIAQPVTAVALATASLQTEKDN
Method in brief: as §1

[4] = target: T4, ERG (Homo sapiens, UniProt P11308 1-479); details: protein: recombinant; tags: N-terminal GST; dsDNA, one strand shown
T4 sequence: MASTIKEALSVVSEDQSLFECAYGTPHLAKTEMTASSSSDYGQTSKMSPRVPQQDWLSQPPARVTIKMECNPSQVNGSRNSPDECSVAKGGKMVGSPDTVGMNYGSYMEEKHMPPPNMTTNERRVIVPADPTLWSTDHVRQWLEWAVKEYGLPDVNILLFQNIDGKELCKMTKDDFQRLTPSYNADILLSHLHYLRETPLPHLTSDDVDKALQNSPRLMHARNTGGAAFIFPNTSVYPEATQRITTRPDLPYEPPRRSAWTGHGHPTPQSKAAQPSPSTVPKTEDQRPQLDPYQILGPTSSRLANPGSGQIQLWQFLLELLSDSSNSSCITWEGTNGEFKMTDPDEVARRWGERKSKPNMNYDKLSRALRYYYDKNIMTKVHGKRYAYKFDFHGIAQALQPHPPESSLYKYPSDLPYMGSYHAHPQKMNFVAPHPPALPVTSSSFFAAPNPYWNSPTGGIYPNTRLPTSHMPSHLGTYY
Method in brief: as §1

[5] = target: ELF1 (Homo sapiens, UniProt P32519 1-619); details: protein: recombinant; tags: N-terminal GST; dsDNA, one strand shown
ELF1, sequence (P32519 whole entry): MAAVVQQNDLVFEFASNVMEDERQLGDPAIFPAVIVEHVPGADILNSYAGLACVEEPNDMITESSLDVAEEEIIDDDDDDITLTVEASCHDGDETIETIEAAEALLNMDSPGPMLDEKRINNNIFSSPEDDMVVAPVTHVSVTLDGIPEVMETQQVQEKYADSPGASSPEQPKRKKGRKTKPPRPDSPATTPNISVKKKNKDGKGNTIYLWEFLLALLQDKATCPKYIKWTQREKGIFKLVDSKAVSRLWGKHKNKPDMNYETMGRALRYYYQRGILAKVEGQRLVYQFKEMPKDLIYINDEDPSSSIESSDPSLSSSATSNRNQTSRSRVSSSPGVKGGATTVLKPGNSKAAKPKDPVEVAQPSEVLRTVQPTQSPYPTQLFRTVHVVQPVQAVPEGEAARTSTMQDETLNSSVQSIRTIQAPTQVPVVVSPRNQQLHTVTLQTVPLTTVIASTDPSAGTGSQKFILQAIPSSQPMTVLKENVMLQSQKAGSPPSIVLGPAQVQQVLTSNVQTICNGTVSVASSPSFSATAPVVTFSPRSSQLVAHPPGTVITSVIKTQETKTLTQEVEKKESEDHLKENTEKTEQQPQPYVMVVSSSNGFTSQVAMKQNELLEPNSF
Method in brief: as §1

[6] = target: T5, EHF (Homo sapiens, UniProt Q9NZC4 1-300); details: protein: recombinant; tags: N-terminal GST; dsDNA, one strand shown
T5 sequence: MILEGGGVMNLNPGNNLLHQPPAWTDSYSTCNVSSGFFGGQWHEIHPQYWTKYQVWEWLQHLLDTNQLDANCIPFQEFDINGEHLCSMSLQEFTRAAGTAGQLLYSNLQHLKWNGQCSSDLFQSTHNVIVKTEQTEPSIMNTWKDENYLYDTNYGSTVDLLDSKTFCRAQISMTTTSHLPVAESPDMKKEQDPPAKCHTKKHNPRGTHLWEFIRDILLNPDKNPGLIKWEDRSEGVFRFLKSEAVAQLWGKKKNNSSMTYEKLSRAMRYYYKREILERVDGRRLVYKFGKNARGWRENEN
Method in brief: as §1

[7] = target: SPI1 (Homo sapiens, UniProt P17947 1-270); details: protein: recombinant; tags: N-terminal GST; dsDNA, one strand shown
Method in brief: as §1

[8] = target: SPIB (Homo sapiens, UniProt Q01892 1-262); details: protein: recombinant; tags: N-terminal GST; dsDNA, one strand shown
SPIB, sequence (Q01892 whole entry): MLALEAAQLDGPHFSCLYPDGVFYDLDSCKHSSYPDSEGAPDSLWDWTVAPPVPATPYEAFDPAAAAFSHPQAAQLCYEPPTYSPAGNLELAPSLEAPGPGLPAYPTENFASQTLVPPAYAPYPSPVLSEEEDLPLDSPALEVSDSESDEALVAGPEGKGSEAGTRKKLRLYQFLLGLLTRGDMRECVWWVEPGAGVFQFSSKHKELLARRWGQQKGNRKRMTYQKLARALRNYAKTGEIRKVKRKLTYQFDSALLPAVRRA
Method in brief: as §1

[9] = target: T6, ELK3 (Homo sapiens, UniProt P41970 1-407); details: protein: recombinant; tags: N-terminal GST; dsDNA, one strand shown
T6 sequence: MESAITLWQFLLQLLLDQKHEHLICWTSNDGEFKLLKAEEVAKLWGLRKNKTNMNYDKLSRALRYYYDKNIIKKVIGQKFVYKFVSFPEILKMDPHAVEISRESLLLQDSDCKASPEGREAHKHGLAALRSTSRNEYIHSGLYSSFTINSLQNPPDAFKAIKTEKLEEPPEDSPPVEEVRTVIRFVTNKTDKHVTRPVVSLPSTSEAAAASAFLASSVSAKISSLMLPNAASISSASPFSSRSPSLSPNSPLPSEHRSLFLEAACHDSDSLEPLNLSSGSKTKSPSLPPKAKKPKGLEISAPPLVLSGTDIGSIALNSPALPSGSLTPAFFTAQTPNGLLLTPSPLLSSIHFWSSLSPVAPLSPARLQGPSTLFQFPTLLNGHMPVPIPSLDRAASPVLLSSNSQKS
Method in brief: as §1

[10] = target: T7, FEV (Homo sapiens, UniProt Q99581 1-238); details: protein: recombinant; tags: N-terminal GST; dsDNA, one strand shown
T7 sequence: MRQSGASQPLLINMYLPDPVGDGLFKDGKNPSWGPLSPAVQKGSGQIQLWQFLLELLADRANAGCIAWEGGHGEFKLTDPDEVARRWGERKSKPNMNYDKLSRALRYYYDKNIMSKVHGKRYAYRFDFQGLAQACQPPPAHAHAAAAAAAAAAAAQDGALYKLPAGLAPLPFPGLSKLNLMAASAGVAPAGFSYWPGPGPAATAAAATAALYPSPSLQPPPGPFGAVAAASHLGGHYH
Method in brief: as §1

[11] = target: ETV5 (Homo sapiens, UniProt P41161 1-510); details: protein: recombinant; tags: N-terminal GST; dsDNA, one strand shown
ETV5, sequence (P41161 whole entry): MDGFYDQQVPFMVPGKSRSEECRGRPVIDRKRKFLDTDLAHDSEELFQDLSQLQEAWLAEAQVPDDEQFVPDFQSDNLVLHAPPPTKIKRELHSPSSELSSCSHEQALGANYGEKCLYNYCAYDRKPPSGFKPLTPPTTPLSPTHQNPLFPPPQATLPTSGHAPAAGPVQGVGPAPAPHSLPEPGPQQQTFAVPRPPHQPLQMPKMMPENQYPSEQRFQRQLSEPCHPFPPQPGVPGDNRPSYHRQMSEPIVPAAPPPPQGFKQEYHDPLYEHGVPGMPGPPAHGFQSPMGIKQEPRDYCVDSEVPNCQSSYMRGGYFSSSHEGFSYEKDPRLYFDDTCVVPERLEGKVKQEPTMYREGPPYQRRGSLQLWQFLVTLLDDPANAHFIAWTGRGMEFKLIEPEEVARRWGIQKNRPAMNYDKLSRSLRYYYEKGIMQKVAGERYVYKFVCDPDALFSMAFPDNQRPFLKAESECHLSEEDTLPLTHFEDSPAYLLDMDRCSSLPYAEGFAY
Method in brief: as §1

[12] = target: HSF1 (Homo sapiens, UniProt Q00613 1-529); details: protein: recombinant; tags: N-terminal GST; chain copies: 3; dsDNA, one strand shown
HSF1, sequence (Q00613 whole entry): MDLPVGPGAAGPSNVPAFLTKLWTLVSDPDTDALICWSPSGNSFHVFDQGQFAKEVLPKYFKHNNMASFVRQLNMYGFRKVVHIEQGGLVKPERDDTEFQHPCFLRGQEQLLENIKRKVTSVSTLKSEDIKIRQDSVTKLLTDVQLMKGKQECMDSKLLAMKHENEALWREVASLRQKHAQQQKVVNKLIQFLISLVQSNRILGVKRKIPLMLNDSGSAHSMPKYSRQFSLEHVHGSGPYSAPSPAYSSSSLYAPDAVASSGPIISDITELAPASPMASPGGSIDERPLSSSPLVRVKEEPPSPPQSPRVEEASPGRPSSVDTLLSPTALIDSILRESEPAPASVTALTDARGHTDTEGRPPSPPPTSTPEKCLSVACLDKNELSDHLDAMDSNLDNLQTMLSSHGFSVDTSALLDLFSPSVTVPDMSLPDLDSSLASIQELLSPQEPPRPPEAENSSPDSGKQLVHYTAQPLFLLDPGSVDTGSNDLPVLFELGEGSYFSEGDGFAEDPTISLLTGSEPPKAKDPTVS
Method in brief: as §1

[13] = target: T8, SPIC (Homo sapiens, UniProt Q8N5J4 1-248); details: protein: recombinant; tags: N-terminal GST; dsDNA, one strand shown
T8 sequence: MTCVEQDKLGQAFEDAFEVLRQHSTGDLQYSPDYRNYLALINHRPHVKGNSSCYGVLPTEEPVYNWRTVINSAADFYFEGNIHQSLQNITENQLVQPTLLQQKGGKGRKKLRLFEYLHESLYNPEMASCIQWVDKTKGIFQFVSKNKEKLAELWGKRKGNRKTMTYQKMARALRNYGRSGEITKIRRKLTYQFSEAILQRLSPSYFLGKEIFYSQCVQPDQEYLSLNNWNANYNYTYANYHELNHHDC
Method in brief: as §1

[14] = target: ELF4 (Homo sapiens, UniProt Q99607 1-663); details: protein: recombinant; tags: N-terminal GST; dsDNA, one strand shown
ELF4, sequence (Q99607 whole entry): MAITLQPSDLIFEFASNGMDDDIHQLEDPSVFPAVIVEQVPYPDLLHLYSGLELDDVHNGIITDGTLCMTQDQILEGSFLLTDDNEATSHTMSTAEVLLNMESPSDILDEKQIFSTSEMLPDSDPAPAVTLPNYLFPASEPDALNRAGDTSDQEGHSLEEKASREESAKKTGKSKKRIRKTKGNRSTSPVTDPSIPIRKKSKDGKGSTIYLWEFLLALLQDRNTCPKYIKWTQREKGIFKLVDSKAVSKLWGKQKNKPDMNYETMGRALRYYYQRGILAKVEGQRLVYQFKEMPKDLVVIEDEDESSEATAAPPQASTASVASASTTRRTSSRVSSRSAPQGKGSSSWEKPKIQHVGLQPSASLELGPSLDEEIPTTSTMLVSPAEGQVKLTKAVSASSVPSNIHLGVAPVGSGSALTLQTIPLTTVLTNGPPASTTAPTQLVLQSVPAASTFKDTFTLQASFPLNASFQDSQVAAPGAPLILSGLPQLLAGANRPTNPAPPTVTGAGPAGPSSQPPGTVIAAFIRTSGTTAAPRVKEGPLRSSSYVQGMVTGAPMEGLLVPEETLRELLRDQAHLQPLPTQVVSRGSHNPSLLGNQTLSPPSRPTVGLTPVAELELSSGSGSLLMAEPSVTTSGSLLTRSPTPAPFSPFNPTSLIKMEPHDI
Method in brief: as §1

[15] = target: T9, ELK4 (Homo sapiens, UniProt P28324-2 1-405); details: protein: recombinant; tags: N-terminal GST; dsDNA, one strand shown
T9 sequence: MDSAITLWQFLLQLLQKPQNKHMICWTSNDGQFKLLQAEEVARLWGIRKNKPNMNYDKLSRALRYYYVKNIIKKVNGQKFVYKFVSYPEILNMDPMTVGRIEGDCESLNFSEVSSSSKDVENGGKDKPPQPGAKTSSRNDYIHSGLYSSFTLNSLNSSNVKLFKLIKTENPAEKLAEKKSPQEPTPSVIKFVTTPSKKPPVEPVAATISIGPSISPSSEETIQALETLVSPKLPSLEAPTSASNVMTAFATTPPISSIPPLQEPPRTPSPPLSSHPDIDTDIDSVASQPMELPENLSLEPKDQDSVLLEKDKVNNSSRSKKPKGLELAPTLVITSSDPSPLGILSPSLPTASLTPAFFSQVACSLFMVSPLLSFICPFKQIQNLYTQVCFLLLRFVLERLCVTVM
Method in brief: as §1

[16] = target: T10, ETV2 (Homo sapiens, UniProt O00321 1-342); details: protein: recombinant; tags: N-terminal GST; dsDNA, one strand shown
T10 sequence: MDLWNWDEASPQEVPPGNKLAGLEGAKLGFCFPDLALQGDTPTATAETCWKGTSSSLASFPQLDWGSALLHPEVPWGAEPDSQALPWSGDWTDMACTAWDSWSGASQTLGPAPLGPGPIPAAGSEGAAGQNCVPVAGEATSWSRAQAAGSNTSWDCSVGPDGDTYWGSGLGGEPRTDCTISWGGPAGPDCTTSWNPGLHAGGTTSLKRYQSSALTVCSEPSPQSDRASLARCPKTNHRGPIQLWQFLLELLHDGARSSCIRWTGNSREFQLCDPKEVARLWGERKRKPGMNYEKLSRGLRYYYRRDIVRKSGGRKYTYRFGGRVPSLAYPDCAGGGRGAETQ
Method in brief: as §1

[17] = target: T11, ELF3 (Homo sapiens, UniProt P78545 1-371); details: protein: recombinant; tags: N-terminal GST; dsDNA, one strand shown
T11 sequence: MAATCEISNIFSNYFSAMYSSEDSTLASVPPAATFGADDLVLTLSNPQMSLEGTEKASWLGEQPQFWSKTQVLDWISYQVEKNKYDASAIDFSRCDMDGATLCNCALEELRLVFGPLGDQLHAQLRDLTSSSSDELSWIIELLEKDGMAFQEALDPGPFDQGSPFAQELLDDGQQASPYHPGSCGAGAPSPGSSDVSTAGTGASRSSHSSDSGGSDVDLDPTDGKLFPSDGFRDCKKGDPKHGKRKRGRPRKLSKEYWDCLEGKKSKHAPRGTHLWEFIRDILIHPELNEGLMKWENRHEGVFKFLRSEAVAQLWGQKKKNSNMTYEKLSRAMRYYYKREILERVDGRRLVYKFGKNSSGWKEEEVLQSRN
Method in brief: as §1

[18] = target: ETV1 (Homo sapiens, UniProt P50549 1-477); details: protein: recombinant; tags: N-terminal GST; dsDNA, one strand shown
ETV1, sequence (P50549 whole entry): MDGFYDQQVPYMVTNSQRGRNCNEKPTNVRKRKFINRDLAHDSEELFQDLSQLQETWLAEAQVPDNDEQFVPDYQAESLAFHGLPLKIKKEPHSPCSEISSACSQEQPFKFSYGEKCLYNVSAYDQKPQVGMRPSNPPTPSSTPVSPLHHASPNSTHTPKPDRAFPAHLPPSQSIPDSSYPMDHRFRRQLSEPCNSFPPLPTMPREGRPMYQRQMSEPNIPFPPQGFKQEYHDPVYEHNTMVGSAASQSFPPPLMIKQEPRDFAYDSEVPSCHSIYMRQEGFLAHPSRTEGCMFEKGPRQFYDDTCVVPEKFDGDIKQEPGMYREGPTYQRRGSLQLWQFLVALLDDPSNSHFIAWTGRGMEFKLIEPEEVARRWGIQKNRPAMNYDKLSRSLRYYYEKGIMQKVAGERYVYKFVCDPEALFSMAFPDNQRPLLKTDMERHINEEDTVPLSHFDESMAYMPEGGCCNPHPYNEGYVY
Method in brief: as §1

Sequence: AAACTG
- binding signal [1]: 1.09 fold enrichment (6-mer frequency, TF over GST control)
- binding signal [2]: 1.11 fold enrichment (6-mer frequency, TF over GST control)
- binding signal [3]: 1.17 fold enrichment (6-mer frequency, TF over GST control)
- binding signal [4]: 1.01 fold enrichment (6-mer frequency, TF over GST control)
- binding signal [5]: 1.09 fold enrichment (6-mer frequency, TF over GST control)
- binding signal [6]: 1.06 fold enrichment (6-mer frequency, TF over GST control)
- binding signal [7]: 1.12 fold enrichment (6-mer frequency, TF over GST control)
- binding signal [8]: 1.1 fold enrichment (6-mer frequency, TF over GST control)
- binding signal [9]: 1.32 fold enrichment (6-mer frequency, TF over GST control)
- binding signal [10]: 1.06 fold enrichment (6-mer frequency, TF over GST control)
- binding signal [11]: 1.09 fold enrichment (6-mer frequency, TF over GST control)
- binding signal [12]: 1.01 fold enrichment (6-mer frequency, TF over GST control)
- binding signal [13]: 1.07 fold enrichment (6-mer frequency, TF over GST control)
- binding signal [14]: 1.1 fold enrichment (6-mer frequency, TF over GST control)
- binding signal [15]: 1.06 fold enrichment (6-mer frequency, TF over GST control)
- binding signal [16]: 1.09 fold enrichment (6-mer frequency, TF over GST control)
- binding signal [17]: 1.01 fold enrichment (6-mer frequency, TF over GST control)
- binding signal [18]: 1.13 fold enrichment (6-mer frequency, TF over GST control)

Source: PMC7862700, “An all-to-all approach to the identification of sequence-specific readers for epigenetic DNA modifications on cytosine”
